Screening results deposited in PubChem BioAssay by National Center for Advancing Translational Sciences (NCATS).
Most compounds without a hit are left out; they make up all but 10% or so of the library.
BAZ2B inh – inhibitors of human BAZ2B bromodomain; Potency, µM (titrated, usually from 114 µM), for inactives: at the top dose activity change, negative = inhibition, hits mostly inhibitors; 4.4% of 360,000 active; Q9UIF8; AlphaScreen BAZ2B-H3K14Ac peptide displacement; AID 504333; also: % is scaled to controls: 0 for no effect and ±100 for the full control effect; nearly all actives have a fitted effect of over 60% in size
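AlphaScreen displacement of biotin-H3(5-23)K14Ac peptide (50 nM final) from BAZ2B (50 nM final) in PBS pH 7.4, 0.01% Tween-20; complex preformed 30 min RT, then compounds (top 110 uM) 30 min RT, beads 20 min dark.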
GLS inh – inhibitors of human glutaminase (GLS) | 0.21% of 410,000 active | O94925 | GLS enzymatic activity, qHTS titration | Potency, µM (titrated, usually from 45.5 µM), without a hit: at the highest dose activity change, negative = inhibition, hits mostly inhibitors; also: % is scaled to controls: 0 for no effect and ±100 for the full control effect
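Assay buffer: 45 mM KH2PO4 pH 8.2, 0.02% Tween-20. hKGA acts on L-glutamine (1 mM solution added); product glutamate is reported by an oxidase/peroxidase Amplex Red coupling, with fluorescence taken at baseline and 30 min.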
G9a block – blocks human histone lysine methyltransferase G9a; 8.8% of 350,000 active; Potency, µM (highest dose often 102 µM), for inactives: top-dose activity, negative = inhibition, most hits filed as inhibitors; AID 504332; G9a H3K9 monomethylation, AlphaScreen, 2 h; also: % is scaled to controls: 0 for no effect and ±100 for the full control effect; nearly all actives have a fitted effect of over 75% in size
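AlphaScreen detection with an anti-monomethyl H3K9 antibody quantified product after a 2 h room-temperature reaction containing 500 nM biotinylated H3K9 peptide, 20 µM SAM and 20 nM enzyme, which had been preincubated 15 min with compound.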
JMJD2A Tudor inh – JMJD2A Tudor domain (human) inhibition | 4.4% of 390,000 active | AID 504339 | O75164 | AlphaScreen JMJD2A-Tudor / H3K4me3 peptide binding | Potency, µM (titrated, usually from 114 µM), inactives show at the top dose activity change, negative = inhibition, most hits filed as inhibitors; also: % is scaled to controls: 0 for no effect and ±100 for the full control effect; nearly all actives have a fitted effect of over 50% in size
Target sequence (O75164 whole entry, looked up, the tested form may be a part): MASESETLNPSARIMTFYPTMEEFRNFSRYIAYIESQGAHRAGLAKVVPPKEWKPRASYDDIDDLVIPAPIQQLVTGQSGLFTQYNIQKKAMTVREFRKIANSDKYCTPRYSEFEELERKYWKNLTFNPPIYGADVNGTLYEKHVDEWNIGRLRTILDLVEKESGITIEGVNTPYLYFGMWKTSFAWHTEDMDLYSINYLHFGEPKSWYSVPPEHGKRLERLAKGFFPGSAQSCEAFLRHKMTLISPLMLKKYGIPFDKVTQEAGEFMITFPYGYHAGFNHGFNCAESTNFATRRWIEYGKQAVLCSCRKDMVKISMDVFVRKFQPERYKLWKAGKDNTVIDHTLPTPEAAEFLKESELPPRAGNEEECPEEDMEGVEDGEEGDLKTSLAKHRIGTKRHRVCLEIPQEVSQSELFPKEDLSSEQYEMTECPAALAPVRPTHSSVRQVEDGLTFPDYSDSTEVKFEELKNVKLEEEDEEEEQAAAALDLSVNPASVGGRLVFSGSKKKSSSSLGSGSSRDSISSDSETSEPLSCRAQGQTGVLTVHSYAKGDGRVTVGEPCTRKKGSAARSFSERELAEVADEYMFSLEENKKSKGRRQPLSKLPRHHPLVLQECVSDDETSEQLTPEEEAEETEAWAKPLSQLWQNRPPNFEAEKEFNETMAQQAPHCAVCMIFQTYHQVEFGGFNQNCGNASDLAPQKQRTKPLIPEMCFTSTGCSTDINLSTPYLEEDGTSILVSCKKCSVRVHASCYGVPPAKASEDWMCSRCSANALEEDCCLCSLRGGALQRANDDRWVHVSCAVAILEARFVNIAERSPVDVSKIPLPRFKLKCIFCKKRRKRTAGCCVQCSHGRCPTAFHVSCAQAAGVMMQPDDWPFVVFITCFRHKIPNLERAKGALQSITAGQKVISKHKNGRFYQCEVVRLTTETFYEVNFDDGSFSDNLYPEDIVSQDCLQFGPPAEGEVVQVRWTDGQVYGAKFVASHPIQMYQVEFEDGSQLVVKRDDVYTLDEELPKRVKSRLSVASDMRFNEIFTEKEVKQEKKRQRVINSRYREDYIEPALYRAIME
HP1b binding inh – inhibitors of HP1-beta chromodomain binding to methylated histone tails | Potency, µM (doses to about 114 µM), for inactives: at the highest dose activity change, negative = inhibition, usual class: inhibitors | 0.56% of 390,000 active | AlphaScreen HP1-beta / biotin-H3K9me3 peptide binding | AID 540317 | P83916; also: nearly all actives have a fitted effect of over 70% in size
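Compound inhibition of the preformed complex between 50 nM HP1-beta and 50 nM biotinylated H3K9me3 peptide was read by AlphaScreen. Buffer was PBS pH 7.4 with 0.01% Tween-20. Incubations ran 30 min at room temperature, with 10 ug/mL donor/acceptor beads.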
* marks the source's active call; other numbers are inactive results; ? = inconclusive; / = no result given; ! = not confirmed by another sample; [ ] = another dose, or the depositor's remark. Calls follow the shape of the dose curve; as a rule, active = well fitted curve in the direction sought with a large enough effect; inconclusive = small, poorly fitted or top-dose-only effect, or another doubt; inactive = no such curve, though single readings can be large; an effect the other way counts as inactive or inconclusive. Potency is read from the fitted curve at half-maximal effect.

SMILES	BAZ2B inh	GLS inh	G9a block	JMJD2A Tudor inh	HP1b binding inh
COc1ccc(CCNC(=O)CCc2cn(Cc3ccc(F)cc3)c3ccccc23)cc1OC	?	-7%	-42%[59 µM]	-27%	6%
CCCCC(Sc1nc2cc3c(cc2c(=O)n1CCCC(=O)NCc1ccc(OC)cc1)OCO3)C(=O)OCC (stereo unspecified)	3%	-7%	4%[59 µM]	-13%	38%
CCSc1ncc(/C=N/Nc2ccc(Cl)cc2)n1C	35µM*	26%	?	56µM*	40µM*
NC(=O)CC(NC(=O)c1ccccc1)c1ccc(NCc2ccc(F)c(F)c2)c([N+](=O)[O-])c1 (stereo unspecified)	?	10%	71µM*	?	3%
O=S1(=O)CCN(Cc2cccc(Cl)c2)CC1	-1%	5%	-4%	-24%	14%
CC(=O)NN1C(=O)/C(=C/c2ccc(C(C)C)cc2)SC1=S	45µM*	-15%	-21%[59 µM]	-35%	?
O=[N+]([O-])c1ccccc1OCCCn1cnc2ccccc21	22µM*	2%	-143%[59 µM]	0.79µM*	?
COc1ccc(CNC(=S)Nc2ccc3nc(N4CCN(C)CC4)cc(C)c3c2)cc1	?	-1%	45µM*	?	-10%
CC(=O)NS(=O)(=O)c1ccc(NC(=S)NC(=O)c2ccco2)cc1	5%	31%	/	-18%	57%
Nc1c(C(=O)NCCC2=CCCCC2)sc2ccc(S(=O)(=O)N3CCCCC3)cc12	-1%	1%	?	-19%	19%
O=C(COc1ccc(Br)cc1)Nc1ccccc1N1CCCC1	-19%	-4%	45µM*	1%	32%
CCC1(c2ccccc2)NC(=O)N(CC(=O)Nc2ccc(N3CCCC3)cc2C)C1=O (stereo unspecified)	45µM*	34%	1.8µM*	45µM*	?
COc1ccccc1CNC(=O)C1CCC(CNS(=O)(=O)c2ccc(C)cc2)CC1 (stereo unspecified)	-1%	-1%	-21%[2.33 µM]	-11%	75%
COc1ccc(C(=O)N2CCN(C(=O)c3cc(OC)c(OC)c(OC)c3)CC2)cc1	-19%	1%	-14%[59 µM]	-11%	6%
COc1ccccc1NS(=O)(=O)c1cc(NC(=O)c2ccccc2C)ccc1N1CCOCC1	/	-1%	/	-15%	9%
Cc1nn2c(C)c(C(=O)N3CCN(c4ccccc4F)CC3)cnc2c1-c1ccc(F)cc1	-2%	3%	4%[59 µM]	-1%	54%
CN(CC(=O)Nc1ccc(Cl)c(Cl)c1)C1CCCCC1	-28%	-2%	22µM*	22µM*	?
CC1(C)CC(=O)C(/C=N/n2cnc3ccccc3c2=O)=C(O)C1	50µM*	-8%	8%[2.33 µM]	40µM*	34%
O=C(Nc1cccc(-c2nc3ccccc3o2)c1)c1cc([N+](=O)[O-])ccc1N1CCOCC1	?	-2%	?	-28%	21%
Cc1ccc(S(=O)(=O)NC(=O)NN2CC3CCCC3C2)cc1 (stereo unspecified)	?	39%	7%[2.33 µM]	89µM*	73%
O=C1N=C(N2CCOCC2)S/C1=C/c1ccc(-c2ccc(F)cc2)o1	-23%	-1%	/	-11%	37%
CCC1=[N+](CC(=O)c2ccc(C)cc2)CCn2c(C)ccc21	-35%	-1%	?	-18%	9%
COc1ccccc1-n1cnnc1SCC(=O)Nc1ncc(Cl)cc1Cl	-4%	2%	-10%[59 µM]	50µM*	-5%
COc1cc2c(cc1OC)CN(C(=O)c1cccc([N+](=O)[O-])c1)CC2	-11%	?	19%[12.7 µM]	50µM*	-9%
CN(C(=O)c1cc2c(s1)-c1ccc(Cl)cc1SC2)c1cccc(C(F)(F)F)c1	9%	3%	0%[59 µM]	13%	68%
SMILES	BAZ2B inh	GLS inh	G9a block	JMJD2A Tudor inh	HP1b binding inh
CC(=O)NCCc1c[nH]c2ccc(O)cc12	/	74%	11µM*!	-9%	35%
COc1cc2oc(=O)cc(C)c2c(OC)c1OC	4%	5%	5%[59 µM]	-2%	25%
O=C(c1cccc(S(=O)(=O)N2CCc3ccccc32)c1)N1CCN(c2ccccc2)CC1	4%	5%	22µM*	-33%	-9%
C=CCn1c(SCn2nnc3ccccc3c2=O)nnc1-c1ccc(Br)cc1	-30%	3%	?	-19%	25%
CN(C)c1ccc(CNC(=O)C2CCN(S(=O)(=O)c3cn(C)cn3)CC2)cc1	-35%	4%	-30%[12.7 µM]	-8%	6%
CCOC(=O)N1C(COCc2ccccc2)C=CCS1(=O)=O (stereo unspecified)	/	/	/	-1%	27%
